In PubChem BioAssay (NCI):
This is part of a sample that, as a whole, favours compounds with a hit. Of some 83,000 tested, about 20% had one in any assay.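 In brief: 96-well plates, 48 h treatment, single concentration, percent growth endpoint.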 Values without a mark were called inactive. Calls of active or inactive are those of the source. The calls were made as follows: active = growth percent below 10; inactive = the rest.

How the values were obtained:
Assay in all cases: NCI-60 one-dose screen, 48 h (100 = growth as untreated, 0 = no growth, -100 = all killed)
Details in all cases: 10 µM unless noted
NCI-H23 lung = system: NCI-H23 lung
NCI-H226 lung = system: NCI-H226 lung
NCI-H322M lung = system: NCI-H322M lung
HOP-62 NSCLC = system: HOP-62 NSCLC
NCI-H460 lung = system: NCI-H460 lung
HOP-92 NSCLC = system: HOP-92 NSCLC
NCI-H522 lung = system: NCI-H522 lung
A549/ATCC NSCLC = system: A549/ATCC NSCLC
786-0 renal = system: 786-0 renal
COLO 205 colon = system: COLO 205 colon
DU-145 prostate = system: DU-145 prostate
K-562 leukemia = system: K-562 leukemia
MALME-3M melanoma = system: MALME-3M melanoma
MDA-MB-231 breast = system: MDA-MB-231 breast
RXF 393 renal = system: RXF 393 renal
SF-268 CNS = system: SF-268 CNS
SF-295 CNS = system: SF-295 CNS
SF-539 CNS = system: SF-539 CNS
UACC-257 melanoma = system: UACC-257 melanoma
M14 melanoma = system: M14 melanoma

| Compound | growth (NCI-H23 lung) | growth (NCI-H226 lung) | growth (NCI-H322M lung) | growth (HOP-62 NSCLC) | growth (NCI-H460 lung) | growth (HOP-92 NSCLC) | growth (NCI-H522 lung) | growth (A549/ATCC NSCLC) | growth (786-0 renal) | growth (COLO 205 colon) | growth (DU-145 prostate) | growth (K-562 leukemia) | growth (MALME-3M melanoma) | growth (MDA-MB-231 breast) | growth (RXF 393 renal) | growth (SF-268 CNS) | growth (SF-295 CNS) | growth (SF-539 CNS) | growth (UACC-257 melanoma) | growth (M14 melanoma) |
| --- | --- | --- | --- | --- | --- | --- | --- | --- | --- | --- | --- | --- | --- | --- | --- | --- | --- | --- | --- | --- |
| CCOC(=O)n1cc(-c2nonc2-c2cn(C)c3ccccc23)c2ccccc21 | 55% | 75.4% | 44% | 34.5% | 14.5% | 54.4% | 18.4% | 40.1% | 48% | 24.3% | 57.2% | 11.2% | 41% | 46% | 63.5% | 54% | 27.8% | 21.9% | 68.9% | 21.5% |
| COc1ccc2c(c1)c(-c1nonc1-c1cn(C)c3ccc(OC)cc13)cn2C | 59.2% | 75.1% | 71.1% | 32.4% | 12.6% | 55.6% | 18.5% | 39.2% | 54.5% | 32.9% | 70.9% | 13% | 41.7% | 49.5% | 70.9% | 54.2% | 30.4% | 33.9% | 62.4% | 16.6% |
| CCN1C(=O)N(CC)C2C1NN=C1SCC(=O)N12 (stereo not given) | 96.1% | 91.6% | 103% | 100% | 103% | 114% | 77.5% | 102% | 95.8% | 44.7% | 101% | 47.9% | 77% | 59.4% | 107% | 98.6% | 100% | 92.9% | 22.2% | 85% |
| O=C1/C(=C/c2ccccc2)CN(C(=O)c2cccnc2)C/C1=C\c1ccccc1 | -30.5% (active) | -43.7% (active) | 34.1% | 0.894% (active) | -35.1% (active) | 78.7% | -25.4% (active) | 17.2% | -53.8% (active) | -29.5% (active) | 14.5% | 2.62% (active) | 23.9% | 3.84% (active) | -64.1% (active) | 17.4% | -8.61% (active) | -4.29% (active) | 23.9% | -41.5% (active) |
| O=C(/C=C\c1ccco1)/C=C/c1ccco1 | 98.6% | 98.6% | 117% | 98.1% | 116% | 107% | 112% | 102% | 110% | 106% | 106% | 111% | 112% | 93.4% | 100% | 113% | 101% | 108% | 100% | 105% |
| O=C(CSc1nc2ccc([N+](=O)[O-])cc2[nH]1)Nc1cccc([N+](=O)[O-])c1 | 24.8% | 36.5% | 83.5% | 95.6% | 47.5% | -14.2% (active) | 19.8% | 58% | 61.6% | 52.5% | 67% | 36.5% | 30.5% | 73.7% | 60.5% | 64.6% | 43.8% | 66.6% | 42.7% | 57.1% |
| CC(=O)Nc1c(Cl)cc(Cl)c2c1Cc1cc([N+](=O)[O-])ccc1-2 | 94.6% | 113% | 99% | 90.5% | 86.6% | 100% | 91.9% | 82.4% | 75.7% | 93.4% | 104% | 90.2% | 107% | 83.6% | 85.3% | 95.5% | 113% | 61.1% | 107% | 100% |
| COc1cc2cc(Oc3ccc(NC(=O)Nc4ccccc4)cc3)c(C)nc2cc1OCCN1CCCCC1 | 96.5% | 99.8% | 114% | 94.9% | 33% | 55.7% | 106% | 78.6% | 68.3% | 69.3% | 89.6% | -45.6% (active) | -75% (active) | 85.7% | 53.5% | 83.5% | 100% | -80.4% (active) | 84% | -90.1% (active) |
| Cc1ccc(Nc2nc(-c3ccc(F)cc3)c(C#N)c(=O)n2C)cc1 | 66.7% | 64% | 74.8% | 50.9% | 84.5% | 0.0271% (active) | 49.7% | 61.7% | 67.5% | 66.8% | 72.7% | 97.6% | 45.8% | 23.4% | 50.2% | 66.5% | 79.1% | 64.8% | 74.5% | 77.9% |
| O=C(O)C1CN(c2cccc(Cl)c2)N(c2cccc(Cl)c2)C1=O (stereo not given) | 89.8% | 92.8% | 83.9% | 88% | 102% | 101% | 87.1% | 105% | 96.5% | 94.5% | 96.2% | 101% | 70.8% | 85.1% | 94.9% | 81.7% | 95.6% | 100% | 99.3% | 87.8% |
| CN(C)Cc1ccc(C(=O)Nc2ccc3ncnc(Nc4ccc(Oc5cccc(F)c5)c(Cl)c4)c3c2)cc1 | 49.5% | 80.2% | 4.65% (active) | 45.1% | -74.3% (active) | 36.2% | -29.6% (active) | 8.26% (active) | -84.9% (active) | -53.3% (active) | 7.69% (active) | -39.3% (active) | -80.6% (active) | -73.9% (active) | -80.4% (active) | -31% (active) | -41.7% (active) | -90.1% (active) | -58.3% (active) | -69.3% (active) |
| Nc1c(C(=O)O)cc(Cl)cc1[N+](=O)[O-] | 90.6% | 96.4% | 103% | 89.7% | 108% | 58.7% | 98.4% | 97.6% | 96.1% | 115% | 108% | 95.2% | 105% | 91.3% | 88.9% | 98% | 109% | 99.7% | 96.8% | 96.8% |
| CCN1C(=O)N(CC)C2C1NN=c1s/c(=C\c3ccccc3Br)c(=O)n12 (stereo not given) | 27.1% | 56.7% | 37.5% | 40% | 3.66% (active) | 19.5% | 0.628% (active) | 12.3% | 17.4% | 3.13% (active) | 10.5% | 13.1% | 42% | 13.9% | 50.7% | 43.9% | 9.97% (active) | -16% (active) | 56% | 8.22% (active) |
| Cn1cc(-c2ccc3cc(-c4ccc(CC(=O)Nc5cc(C(C)(C)C)on5)cc4)cnc3c2)cn1 | 46.1% | 43% | 16.5% | 44.4% | -3.39% (active) | 50.9% | 17.2% | 16.5% | -92.6% (active) | 35.3% | 22.1% | 5.03% (active) | -15.8% (active) | 11.4% | -0.246% (active) | 15.7% | 29.7% | 20.4% | 5.83% (active) | 0.0609% (active) |
| C=CCN=C(N)SCCCCCCSC(N)=NCC=C | 105% | 97.1% | 103% | 75.1% | 102% | 63.3% | 64.4% | 86.8% | 92.2% | 86.4% | 107% | 79.2% | 98.7% | 94.8% | 109% | 95% | 97.3% | 99.6% | 87.8% | 92.4% |
| CC(C)c1ccc(NC(=O)Nc2ccc(NC(=O)c3ccccc3N)cc2)cc1 | 59.5% | 74.3% | 55% | 22.6% | 22.7% | 74.2% | 26.8% | 50% | 8.19% (active) | 61.8% | 79.2% | 18.2% | 72.9% | 50.1% | -25.1% (active) | 51.8% | -27.3% (active) | 30.1% | 58.6% | 34% |
